The values that follow come from PubChem BioAssay (NCATS).

Results filed as inconclusive are left out. Values without a mark were called inactive. Active and inactive are the calls of the source. Calls follow the shape of the dose curve; as a rule, active = well fitted curve in the direction sought with a large enough effect; inconclusive = small, poorly fitted or top-dose-only effect, or another doubt; inactive = no such curve, though single readings can be large; an effect the other way counts as inactive or inconclusive.
% is scaled to controls: 0 for no effect and ±100 for the full control effect.

One experiment in a line: qHTS of pediatric cancer cell lines to identify multiple opportunities for drug repurposing: Primary screen for MG 63 (6-TG R) cells (AID 1347105). Also: nearly all actives have a fitted effect of over 50% in size. Also: potency is read from the fitted curve at half-maximal effect. The settings on record: MG 63 (6-TG R) viability, CellTiter-Glo, 48 h; series mostly up to 46 µM; activity change, negative = cytotoxic: at the top concentration. Put shortly:
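Viability was measured as metabolically active cells after 48 hours of treatment, read by CellTiter-Glo luminescence. Compounds were tested at multiple final concentrations, giving concentration-response curves.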
Regarding `NC(Cc1ccc(Cl)cc1)C(=O)O` (stereo not given), the activity change, negative = cytotoxic is 9.57% [at 0.597 µM].
On to `CCCCCN(CCCCC)C(=O)C(CCC(=O)O)NC(=O)c1ccc(Cl)c(Cl)c1` (stereo not given), for which the “activity change, negative = cytotoxic” value was -15.5%.
With `CCO/C([O-])=N/c1c[n+](N2CCOCC2)no1`, the “activity change, negative = cytotoxic” value was -14.9%.
On to `CCN(CC)CCOCCOC(=O)C1(c2ccccc2)CCCC1`, for which the “activity change, negative = cytotoxic” value is -17.7%.
For the compound `CSc1ccc(C(=O)c2[nH]c(=O)[nH]c2C)cc1`, the “activity change, negative = cytotoxic” value was -5.41%.
The same measure, in the same setting: for `CCn1cc(C(=O)O)c(=O)c2cc3c(cc21)OCO3` the value was -8.11% [at 16.1 µM]; for `CC(=O)[C@@]1(O)CC[C@H]2[C@@H]3CCC4=CC(=O)CC[C@]4(C)[C@H]3CC[C@@]21C`, -12.1%; for `CN(C)CCN(Cc1cccs1)c1ccccn1`, -7.23%.
Same read-out and setting: to `CC(C)(C)NCC(O)c1cc(O)cc(O)c1` (stereo not given) belongs -28.3%; to `CN(C)C(=O)Oc1cccc([N+](C)(C)C)c1`, -2.91%.
On the same count and under the same terms, to `COc1ccc(CN(CCN(C)C)c2ccccn2)cc1` belongs 3.77%; to `O=c1[nH]c(=O)n([C@H]2C[C@H](O)[C@@H](CO)O2)cc1Br`, -17.8%; to `C[C@]12C=CC(=O)C=C1CC[C@H]1[C@@H]3C[C@@H](O)[C@](O)(C(=O)CO)[C@@]3(C)C[C@H](O)[C@@]12F`, 2.04%.
With `CCCNC(C)C(=O)Nc1ccccc1C` (stereo not given), the “activity change, negative = cytotoxic” value was -8.43%.
Still for that read-out and setting: for `CC(N=C(NC#N)Nc1ccncc1)C(C)(C)C` (stereo not given) the value was -7.49%.
Consider `CC(=O)[C@]1(O)Cc2c(O)c3c(c(O)c2[C@@H](O[C@H]2C[C@H](N)[C@H](O)[C@H](C)O2)C1)C(=O)c1ccccc1C3=O`, for which the Potency was 2110 nM (active).
`NC/C=C/C(=O)O`: the “activity change, negative = cytotoxic” value was 2.73%.
`Nc1c2c(nc3ccccc13)CCCC2O` (stereo not given): the “activity change, negative = cytotoxic” value was -18.3%.
Still for that read-out and setting: to `OCCN1CCN(CCCN2c3ccccc3C=Cc3ccccc32)CC1` belongs -2.83%.
As for `Cc1cccc(C)c1NC(=O)C(C)N` (stereo not given), the “activity change, negative = cytotoxic” value is -12.2%.
The same measure, in the same setting: for `CCNC(=O)N1CCN(CCCC(c2ccc(F)cc2)c2ccc(F)cc2)CC1` the value was -8.39%; for `C[C@]12CCC(=O)C=C1CC[C@@H]1[C@@H]2C(=O)C[C@@]2(C)[C@H]1CC[C@]2(O)C(=O)CO`, -18.6%; for `COc1cc(Cc2cnc(N)nc2N)cc(OC)c1OC`, -22.2%.
Turning to `CN(C)C/C=C(/c1ccc(Br)cc1)c1cccnc1`, the “activity change, negative = cytotoxic” value was -16.1%.
On the same count and under the same terms, to `O=C1CC2(CCCC2)CC(=O)N1CCCCN1CCN(c2ncccn2)CC1` belongs -15.9%; to `Cc1nnc(SCC2=C(C(=O)O)N3C(=O)[C@@H](NC(=O)Cn4cnnn4)[C@H]3SC2)s1`, -14.7%.
Same read-out and setting: for `CN/C(=C\[N+](=O)[O-])NCCSCc1ccc(CN(C)C)o1` the value was -32.1%; for `CC1=NS(=O)(=O)c2cc(Cl)ccc2N1`, -4.99%.
Still for that read-out and setting: to `O=C(O)CCCCCCCC(=O)O` belongs 4.66%.
As for `CCN(CC)CC(=O)Nc1c(C)cccc1C`, the “activity change, negative = cytotoxic” value is -19.1%.
Take `NC1=NCC2c3ccccc3Cc3ccccc3N12` (stereo not given): the “activity change, negative = cytotoxic” value was -16.1%.
On to `Cc1scc2c1N(C(=O)CN1CCN(C)CC1)c1ccccc1NC2=O`, for which the “activity change, negative = cytotoxic” value is -9.48%.
Still for that read-out and setting: for `CCCOc1ccccc1-c1nc2n[nH]nc2c(=O)[nH]1` the value was -5.41%; for `CN(C)CCOC(=O)COc1ccc(Cl)cc1`, 1.9%.

A short description of another experiment: qHTS of pediatric cancer cell lines to identify multiple opportunities for drug repurposing: Primary screen for control Hh wild type fibroblast cells (AID 1347106).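 Also: a drop in luminescence marks cytotoxicity and a rise apparent proliferation; nearly all actives have a fitted effect of over 55% in size.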 The note with it: Hh wild-type fibroblast viability, CellTiter-Glo luminescence, 48 h; series mostly up to 46 µM; activity change, negative = cytotoxic: at the top concentration. Put shortly: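 Cells (500-1,000/well) in growth media were settled 5 h at 37 degrees C, then given compounds for 48 h. Viability was read as CellTiter-Glo luminescence. Primary runs used MIPE at 11 points (0.78 nM-46 µM) and NPC at 8 points (0.59 nM-46 µM); follow-ups used 11 points.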
`NC(Cc1ccc(Cl)cc1)C(=O)O` (stereo not given): the activity change, negative = cytotoxic is 6.18% [at 0.597 µM].
On the same count and under the same terms, to `CCCCCN(CCCCC)C(=O)C(CCC(=O)O)NC(=O)c1ccc(Cl)c(Cl)c1` (stereo not given) belongs 0.712%.
On the same count and under the same terms, for `CCO/C([O-])=N/c1c[n+](N2CCOCC2)no1` the value was -1.26%; for `CSc1ccc(C(=O)c2[nH]c(=O)[nH]c2C)cc1`, 1.98%.
As for `CCn1cc(C(=O)O)c(=O)c2cc3c(cc21)OCO3`, the “activity change, negative = cytotoxic” value was 8.89% [at 16.1 µM].
Take `CC(=O)[C@@]1(O)CC[C@H]2[C@@H]3CCC4=CC(=O)CC[C@]4(C)[C@H]3CC[C@@]21C`: the “activity change, negative = cytotoxic” value is 11.5%.
For `CN(C)CCN(Cc1cccs1)c1ccccn1`, the “activity change, negative = cytotoxic” value was 2.33%.
Same read-out and setting: for `CC(C)(C)NCC(O)c1cc(O)cc(O)c1` (stereo not given) the value was -10.7%.
The same measure, in the same setting: for `CN(C)C(=O)Oc1cccc([N+](C)(C)C)c1` the value was 20.1%.
In the case of `COc1ccc(CN(CCN(C)C)c2ccccn2)cc1`, the “activity change, negative = cytotoxic” value was 15.9%.
For `O=c1[nH]c(=O)n([C@H]2C[C@H](O)[C@@H](CO)O2)cc1Br`, the “activity change, negative = cytotoxic” value was 16.4%.
The same measure, in the same setting: to `CNCCCN1c2ccccc2CCc2ccccc21` belongs -8.58%; to `CC(N=C(NC#N)Nc1ccncc1)C(C)(C)C` (stereo not given), 8.4%.
The same measure, in the same setting: for `NC/C=C/C(=O)O` the value was 11.1%; for `Nc1c2c(nc3ccccc13)CCCC2O` (stereo not given), -3.16%.
The same measure, in the same setting: to `OCCN1CCN(CCCN2c3ccccc3C=Cc3ccccc32)CC1` belongs -2.09%; to `Cc1cccc(C)c1NC(=O)C(C)N` (stereo not given), -4.87%; to `CCNC(=O)N1CCN(CCCC(c2ccc(F)cc2)c2ccc(F)cc2)CC1`, 15.2%.
For `C[C@]12CCC(=O)C=C1CC[C@@H]1[C@@H]2C(=O)C[C@@]2(C)[C@H]1CC[C@]2(O)C(=O)CO`, the “activity change, negative = cytotoxic” value is 4.09%.
On to `CN(C)C/C=C(/c1ccc(Br)cc1)c1cccnc1`, for which the “activity change, negative = cytotoxic” value was 3.17%.
Same read-out and setting: for `O=C1CC2(CCCC2)CC(=O)N1CCCCN1CCN(c2ncccn2)CC1` the value was 13%; for `Cc1nnc(SCC2=C(C(=O)O)N3C(=O)[C@@H](NC(=O)Cn4cnnn4)[C@H]3SC2)s1`, -2.54%.
Still for that read-out and setting: for `CC1=NS(=O)(=O)c2cc(Cl)ccc2N1` the value was 3.44%.
Same read-out and setting: to `O=C(O)CCCCCCCC(=O)O` belongs 8.97%; to `CCN(CC)CC(=O)Nc1c(C)cccc1C`, 4.24%.
Consider `CN(C)CCOC(=O)COc1ccc(Cl)cc1`, for which the “activity change, negative = cytotoxic” value is 10.8%.
